The campaign covered roughly 52,000 compounds. About 4,300 (8.3%) were called active. The sample holds actives, similar compounds and a random draw of the others, so the mix is not that of the screen. No stated cut-off is given here; in the data, active means survival mostly below about 52% (no sharp cut-off); inactive means mostly above about 56%.

The experiment has as its system DeltatarO mutant. In words: growth inhibition of S. aureus wild type versus tarO mutant, primary screen, teichoic acid synthesis inhibitors, RN4220, OD600 (AID 463173). The settings on record: OD600, 18 h, stronger effect = lower value, screened at 18.75 µg/mL (by protocol).
With `Cc1csc2nc(COC(=O)c3ccccc3NC(=O)c3ccc(F)cc3)cc(=O)n12`, the survival is 55% (inactive). For `Cc1cccc(C)c1NC(=O)CCCn1c(=O)c2cccn2c2ccccc21`, the survival is 55% (inactive). With `CCOc1ccccc1CN1CCc2nc(N3CCN(C)CC3)ncc2C1` the figure was -2% (active); with `OCCNc1nc(-c2cccnc2)nc2ccccc12`, 93% (inactive). Regarding `CCOc1ccccc1CNC(=O)c1cccc(NC(=O)c2nsc3ccccc23)c1`, the survival is 88% (inactive). For `Cc1cccc(-n2c(SCC(=O)Nc3ccc(C)c(C)c3)nc3n[nH]c(C)c3c2=N)c1`, the survival is 87% (inactive). With `Cc1ccc(-n2ncc3c(N4CCCCCC4)ncnc32)cc1Cl` the figure was 102% (inactive). Regarding `CN1CCN(C(c2cccc(Br)c2)c2sc3nc(-c4ccco4)nn3c2O)CC1` (stereo not given), the survival was 70% (inactive). As for `Cc1ccc(OCC(=O)Nc2c(Cl)ccc3nsnc23)cc1C`, the survival was 71% (inactive). For `Cc1ccc(C)c(NC(=O)c2cc(S(=O)(=O)NCc3ccccc3)ccc2F)c1`, the survival is 71% (inactive). Under `COc1ccc(C(C(=O)NCc2ccccc2)N(C(=O)Cn2nnc3ccccc32)c2ccc(OC)cc2)cc1` (stereo not given) stands 60% (inactive); under `Cc1ccc(N2CC(NC(=O)C3CCCC3)CC2=O)cc1C` (stereo not given), 103% (inactive).

In the case of `O=C(NCCCN1CCN(c2ccccc2F)CC1)c1cc2c(Cl)nc3ccccc3c2s1`, the survival is 51% (active).

On to `COc1ccc(C(CC(=O)Nc2ccc(F)c(Cl)c2)N2Cc3ccccc3C2=O)cc1OC` (stereo not given), for which the survival was 75% (inactive). Under `CCCCCSc1nnc2c(n1)OC(CC)Nc1ccc(Br)cc1-2` (stereo not given) stands 63% (inactive). Under `O=C(NC1CC(=O)N(c2cccc(F)c2)C1)c1ccc(Br)o1` (stereo not given) stands 101% (inactive); under `CCN1CCN(Cc2nc3cc(NC(=O)c4ccccc4[N+](=O)[O-])ccc3n2CC)CC1`, 78% (inactive); under `CC(C)c1ccc(S(=O)(=O)Nc2ccc(O)c(Sc3nc4ccccc4s3)c2)cc1`, 1% (active). Turning to `Cc1ccc(NC(=O)Nc2nnc(N(C)C3CCCCC3)s2)c(Cl)c1`, the survival is 104% (inactive). With `Cc1ccc(CSc2nc3ccncc3n2Cc2nc(-c3ccc(Cl)cc3)oc2C)cc1` the figure was 63% (inactive). `COc1ccccc1OCc1nc(-c2cccc(C)c2)no1`: the survival was -3% (active). Regarding `CC(=O)c1ccc(NC(=O)CCc2c(C)nc3cc(-c4ccc(Cl)cc4)nn3c2C)cc1`, the survival is 47% (inactive).

Take `COc1cc(C2c3c(-c4ccc(C)cc4)n[nH]c3C(=O)N2c2ccc(F)cc2)ccc1O` (stereo not given): the survival was 95% (inactive).

In the case of `NCCS(=O)(=O)N1CCCC1`, the survival is 88% (inactive). Regarding `O=C(c1ccc(-c2cccc(C(F)(F)F)c2)o1)N1CCOCC1`, the survival is 84% (inactive). Consider `COc1ccc(OCc2ccc(-c3nc(C#N)c(N4CCN(c5cccc(Cl)c5)CC4)o3)o2)cc1`, for which the survival was 75% (inactive). As to `CCN(CC)S(=O)(=O)c1nnc(NC(=O)c2ccccc2Cl)s1`, the survival was 70% (inactive). In the case of `O=c1c2c3c(sc2nnn1CCCCOc1ccc(Cl)cc1)CCCC3`, the survival was 108% (inactive). Take `CCN(CC)CCn1c(=N)n(CC(O)COc2ccccc2C)c2ccccc21` (stereo not given): the survival is 80% (inactive).

As for `CCSc1nnc2c(n1)OC(c1cc(OC)c(OC)c(OC)c1)Nc1ccccc1-2` (stereo not given), the survival is 61% (inactive). Under `O=C1CN(C(=O)c2ccccc2)C(c2ccc(F)cc2)c2cc(Br)ccc2N1` (stereo not given) stands 60% (inactive); under `c1ccc(C(c2cccs2)c2c[nH]c3ccccc23)cc1` (stereo not given), -1% (active); under `CCc1ccccc1NC(=O)CC1Sc2ccc(C(F)(F)F)cc2NC1=O` (stereo not given), 82% (inactive). Turning to `CCOc1ccc(C2C(=O)N(C3CCCCCC3)CC(=O)N2CCc2ccccc2)cc1OC` (stereo not given), the survival is 88% (inactive). As to `Cc1ccc(C2Nc3ccccc3-n3c(-c4ccccc4)c4c(=O)n(C)c(=O)n(C)c4c32)cc1` (stereo not given), the survival is 41% (active).

As for `Cc1ccc2cc3cc(C(=O)N(C)c4ccccc4C)oc3nc2c1`, the survival is 53% (active). Regarding `Cc1cccc(C)c1NC(=O)c1ccc2c(c1)nnn2C1CCCC1`, the survival was -5% (active). On to `CC(C)CCNC(=O)C1CCN(C(=O)N2CCOc3ccc(Cl)cc32)CC1`, for which the survival is 52% (inactive). With `COc1ccc2c(c1)c1c(c(=O)n(Cc3ccccc3)c(=O)n1CC(=O)NCc1ccccc1)n2C` the figure was 91% (inactive); with `CCOc1ccc(CCNC(=O)c2cc3c(=O)n(CC)c4ccccc4c3s2)cc1OCC`, 60% (inactive).

Consider `CCc1ccc(C(=O)CC2(O)C(=O)N(Cc3ccc(C)cc3)c3ccccc32)cc1` (stereo not given), for which the survival was 57% (inactive). As to `COc1ccc(-c2cccc(NS(=O)(=O)c3cc(C)c(Cl)cc3C)c2)nn1`, the survival was 102% (inactive).

On to `CCc1ccc(NC(=O)Cn2c(=O)n(CCCCC(=O)NCc3ccc4c(c3)OCO4)c(=O)c3ccccc32)cc1`, for which the survival was 87% (inactive). `Cc1cccc(OCC(=O)Nc2cccc(-c3nc4ccccc4s3)c2)c1`: the survival is 7% (active). On to `CC(NC1CCCC1)c1ccccc1` (stereo not given), for which the survival was 84% (inactive).

For the compound `O=C(Cn1ncc2c3ccccc3n(Cc3ccccc3F)c2c1=O)N1CCCCCC1`, the survival is 70% (inactive). `Cc1cccc(NC(=O)c2c(NC(=O)c3ccco3)sc3c2CCC(C)C3)c1` (stereo not given): the survival is 53% (inactive). Turning to `COc1ccc(Br)cc1[C@@H]1Nc2ccc(C(=O)O)cc2[C@@H]2C=CC[C@@H]21`, the survival is 36% (active).

On to `CCOc1ccc(N2CC(c3nc4ccccc4n3CC(C)C)CC2=O)cc1` (stereo not given), for which the survival is 56% (inactive). Turning to `CCC(Sc1nc2nccnc2c(=O)n1Cc1ccc(Cl)cc1)C(=O)NC1CCCCC1` (stereo not given), the survival is 19% (active). As for `CC(C)CCNC(=O)C(=O)Nc1c2c(nn1-c1ccc(Cl)cc1)CSC2`, the survival is 86% (inactive). Turning to `Cc1ccccc1Nc1c(-c2ccco2)nc2c(C)cccn12`, the survival is 25% (active). Regarding `O=C(/C=C/c1ccco1)Nc1ccc(-c2cc3ccccc3oc2=O)cc1`, the survival was 50% (inactive).

Take `Cc1ccnc(NS(=O)(=O)c2ccc(NC(=O)c3cc(=O)c4ccc(C)c(C)c4o3)cc2)n1`: the survival is 78% (inactive). Take `CCN(c1ccc(Cl)cc1)S(=O)(=O)c1nnc(NC(=O)C(C)C)s1`: the survival is 84% (inactive).

The record behind these values is PubChem BioAssay AID463173 (ICCB-Longwood Screening Facility, Harvard Medical School, 2010).
